# Measurements from PubChem BioAssay (NCATS).
# Results filed as inconclusive are left out. Entries that show only a call come without a potency. Calls of active or inactive are those of the source. Unless noted, calls come from the whole dose curve; as a rule, active = well fitted curve in the direction sought with a large enough effect; inconclusive = small, poorly fitted or top-dose-only effect, or another doubt; inactive = no such curve, though single readings can be large; an effect the other way counts as inactive or inconclusive.
# Tests used:
# [1] = target: Glutathione peroxidase 1 (Homo sapiens) (UniProt P07203); assay: Primary qHTS Assay for Inhibitors of Recombinant Selenoprotein Glutathione Peroxidase 1 (GPX1) (AID 1845191); note: nearly all actives have a fitted effect of over 65% in size
# Chain of Glutathione peroxidase 1 (Homo sapiens) (P07203 whole entry, looked up): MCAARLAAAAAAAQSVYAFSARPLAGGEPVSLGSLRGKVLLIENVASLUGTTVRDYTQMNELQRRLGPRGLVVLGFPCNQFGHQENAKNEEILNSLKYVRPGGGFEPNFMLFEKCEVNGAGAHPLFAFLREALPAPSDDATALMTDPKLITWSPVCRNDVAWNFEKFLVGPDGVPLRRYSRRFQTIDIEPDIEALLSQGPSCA
# In short: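 10 nM GPX1 + cpd, 30 min RT; start w/ 1 mM GSH, 0.5 mM cumene hydroperoxide, 0.5 mM NADPH, 100 nM GR, 0.01% BSA; buffer 50 mM Tris-HCl pH 7.5, 2 mM EDTA, 150 mM NaCl; Fl 340/450, 0 & 15 min.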
# [2] = target: Phospholipid hydroperoxide glutathione peroxidase GPX4 (Homo sapiens) (UniProt P36969); assay: Primary qHTS Assay for Inhibitors of Recombinant Selenoprotein Glutathione Peroxidase 4 (GPX4) (AID 1845192); note: nearly all actives have a fitted effect of over 65% in size; note: potency is the fitted concentration of half-maximal effect; for activity change, negative = inhibition: series mostly up to about 50 µM
# Chain of Phospholipid hydroperoxide glutathione peroxidase GPX4 (Homo sapiens) (P36969 whole entry, looked up): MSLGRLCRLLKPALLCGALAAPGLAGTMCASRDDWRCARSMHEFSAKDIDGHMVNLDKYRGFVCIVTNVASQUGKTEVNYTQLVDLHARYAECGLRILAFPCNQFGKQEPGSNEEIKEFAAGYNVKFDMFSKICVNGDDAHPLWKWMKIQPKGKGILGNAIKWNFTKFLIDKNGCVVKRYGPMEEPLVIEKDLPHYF
# In short: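 NADPH consumption, followed by fluorescence at 340/450 nm between 0 and 15 min, reports GPX4 activity via coupled glutathione reductase (100 nM). Enzyme 200 nM was pre-exposed to compound 30 min; 0.5 mM cumene hydroperoxide and 1 mM GSH served as substrates.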
# [3] = HepG2 viability counterscreen (readout 1: protease activity) against the NCATS DSHEA and TCM libraries (AID 1794841);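 note: cells exposed to compounds for about 24 h before the protease read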
# In short: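 HepG2 cells, 1,000/well, attached ~4 h, then exposed ~24 h at 37C to substances. Protease activity read by fluorescence of 25 uM GF-AFC (Ex/Em 380/510 nm) after 30 min; ATP then by CellTiter-Glo luminescence.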
# [4] = target: Cytochrome P450 3A4 (Homo sapiens) (UniProt P08684); assay: qHTS for inhibitors of CYP3A4 against the NCATS DSHEA and TCM libraries (AID 1919971);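 note: inhibition lowers luminescence from luciferin made by CYP3A4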
# Chain of Cytochrome P450 3A4 (Homo sapiens) (P08684 whole entry, looked up): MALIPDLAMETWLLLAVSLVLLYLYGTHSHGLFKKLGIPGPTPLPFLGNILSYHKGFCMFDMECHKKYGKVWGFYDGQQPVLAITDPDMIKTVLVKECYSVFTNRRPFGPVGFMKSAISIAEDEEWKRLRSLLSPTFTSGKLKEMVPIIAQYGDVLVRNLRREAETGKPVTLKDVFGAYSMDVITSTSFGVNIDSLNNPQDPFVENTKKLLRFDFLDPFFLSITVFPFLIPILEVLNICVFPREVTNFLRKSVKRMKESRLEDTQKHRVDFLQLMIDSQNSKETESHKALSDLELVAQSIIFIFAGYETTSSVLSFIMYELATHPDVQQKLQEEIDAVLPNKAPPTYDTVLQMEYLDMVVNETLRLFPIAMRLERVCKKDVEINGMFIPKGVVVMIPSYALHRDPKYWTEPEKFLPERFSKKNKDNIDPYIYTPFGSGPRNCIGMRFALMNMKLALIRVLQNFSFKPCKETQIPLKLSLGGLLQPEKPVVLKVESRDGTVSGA
# In short: (§1)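 Luminescent P450-Glo format: compounds preincubated 15 min with enzyme and luciferin substrate, reaction run 30-45 min after NADPH regeneration solution. Intraplate controls: ketoconazole for CYP3A4 and CYP2C19, sulfaphenazole for CYP2C9.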
# [5] = target: Cytochrome P450 2D6 (Homo sapiens) (UniProt P10635); assay: qHTS for inhibitors of CYP2D6 against the NCATS DSHEA and TCM libraries (AID 1919972)
# Chain of Cytochrome P450 2D6 (Homo sapiens) (P10635 whole entry, looked up): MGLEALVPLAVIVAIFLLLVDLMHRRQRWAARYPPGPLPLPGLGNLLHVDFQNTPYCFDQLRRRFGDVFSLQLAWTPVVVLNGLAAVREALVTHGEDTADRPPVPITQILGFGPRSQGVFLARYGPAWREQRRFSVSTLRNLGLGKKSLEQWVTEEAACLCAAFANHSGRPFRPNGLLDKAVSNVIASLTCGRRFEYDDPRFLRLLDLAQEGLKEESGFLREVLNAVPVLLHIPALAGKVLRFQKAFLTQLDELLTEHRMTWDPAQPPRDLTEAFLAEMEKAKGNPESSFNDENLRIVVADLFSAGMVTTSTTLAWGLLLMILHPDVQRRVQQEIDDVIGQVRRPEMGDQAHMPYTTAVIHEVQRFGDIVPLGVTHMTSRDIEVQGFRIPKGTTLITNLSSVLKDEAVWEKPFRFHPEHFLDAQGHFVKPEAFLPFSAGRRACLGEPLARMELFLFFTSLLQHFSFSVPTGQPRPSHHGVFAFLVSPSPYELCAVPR
# In short: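 Luminescent P450-Glo read-out of CYP2D6 turnover of a luciferin substrate after NADPH-driven reaction of 30-45 min at room temperature. Compounds were first preincubated 15 min with enzyme at titrated concentrations; quinidine was the intraplate control.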
# [6] = target: Cytochrome P450 2C19 (Homo sapiens) (UniProt P33261); assay: qHTS for inhibitors of CYP2C19 against the NCATS DSHEA and TCM libraries (AID 1919974);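 note: luminescence from luciferin released by CYP2C19 oxidation of a pro-luciferin substrate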; note: potency is the fitted concentration of half-maximal effect
# Chain of Cytochrome P450 2C19 (Homo sapiens) (P33261 whole entry, looked up): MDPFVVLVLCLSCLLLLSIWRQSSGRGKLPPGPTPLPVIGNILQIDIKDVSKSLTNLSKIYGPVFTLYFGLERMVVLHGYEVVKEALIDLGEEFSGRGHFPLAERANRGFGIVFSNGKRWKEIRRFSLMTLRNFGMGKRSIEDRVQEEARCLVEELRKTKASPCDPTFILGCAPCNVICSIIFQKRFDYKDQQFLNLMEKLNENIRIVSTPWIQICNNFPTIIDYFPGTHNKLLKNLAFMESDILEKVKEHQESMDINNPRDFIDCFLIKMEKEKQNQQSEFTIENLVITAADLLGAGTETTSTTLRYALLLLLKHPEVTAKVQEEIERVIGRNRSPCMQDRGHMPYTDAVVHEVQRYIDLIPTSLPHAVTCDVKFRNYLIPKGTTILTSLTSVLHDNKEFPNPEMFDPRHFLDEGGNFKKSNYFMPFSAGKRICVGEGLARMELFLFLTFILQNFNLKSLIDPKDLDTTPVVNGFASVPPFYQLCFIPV
# In short: as §1
# [7] = KB-3-1 P-gp reporter qHTS against the NCATS DSHEA and TCM libraries (AID 1919975)
# In short: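 Parental KB-3-1 cells, 500 cells/well, in DMEM with 10% FBS, exposed 72 h at 37 C to compounds in concentration-response. Viability read by CellTiter-Glo luminescence after 30 min at room temperature.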
# [8] = qHTS Counterscreen for compound interference against the NCATS DSHEA and TCM libraries (AID 1919978); conditions: firefly luciferase detection reagent interference, luminescence;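 note: compounds preincubated with 1 µM D-luciferin or buffer before detection reagent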
# In short: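 Firefly luciferase detection reagent was added after compounds (19.5 nM–39.8 uM final) had been incubated 15 min at room temperature with 1 uM D-luciferin or with 100 mM phosphate buffer alone. Luminescence was read after 30 min at room temperature.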
# [9] = Dual reporter qHTS for agonist of Pregnane X Receptor (hPXR) against the NCATS DSHEA and TCM libraries: Fluorescence readout (AID 1920058)
# In short: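 hPXR-Luc HepG2 cells, 2000/well in charcoal-stripped serum, attached 5 h, dosed for ~24 h at 37 °C. Fluorescence read is CellTiter-Fluor viability (Ex/Em 405/540 nm); rifampicin positive, tetraoctyl ammonium bromide (92 µM) cytotoxicity controls.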
# [10] = target: Nuclear receptor subfamily 1 group I member 2 (Homo sapiens) (UniProt O75469); assay: Dual reporter qHTS for agonist of Pregnane X Receptor (hPXR) against the NCATS DSHEA and TCM libraries: Luminescence readout (AID 1920059)
# Chain of Nuclear receptor subfamily 1 group I member 2 (Homo sapiens) (O75469 whole entry, looked up): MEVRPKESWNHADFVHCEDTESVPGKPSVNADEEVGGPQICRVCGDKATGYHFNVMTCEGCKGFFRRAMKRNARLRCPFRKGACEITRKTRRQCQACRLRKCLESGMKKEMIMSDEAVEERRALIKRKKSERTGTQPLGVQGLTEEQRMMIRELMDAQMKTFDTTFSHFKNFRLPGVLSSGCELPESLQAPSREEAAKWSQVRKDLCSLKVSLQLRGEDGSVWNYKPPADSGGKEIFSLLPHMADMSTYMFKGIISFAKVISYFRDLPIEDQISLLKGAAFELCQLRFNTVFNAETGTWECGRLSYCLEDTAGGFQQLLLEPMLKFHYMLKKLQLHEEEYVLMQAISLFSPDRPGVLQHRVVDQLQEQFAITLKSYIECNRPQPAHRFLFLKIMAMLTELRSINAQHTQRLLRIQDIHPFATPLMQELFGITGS
# In short: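 Luminescent PXR reporter read (ONE-Glo) after a CellTiter-Fluor viability read, following 24 h, 37C treatment of HepG2 cells stably carrying hPXR-Luc.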
# [11] = target: Nuclear receptor subfamily 1 group I member 2 (Homo sapiens) (UniProt O75469); assay: Dual reporter qHTS for antagonist of Pregnane X Receptor (hPXR) against the NCATS DSHEA and TCM libraries: Luminescence Readout (AID 1920060)
# In short: (§2)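 Rifampicin-stimulated (2 uM final) hPXR-luciferase HepG2 cells were treated for 24 h with DSNP/TCM substances. Viability came from CellTiter-Fluor fluorescence, reporter activity from ONE-Glo luminescence.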
# [12] = Dual reporter qHTS for antagonist of Pregnane X Receptor (hPXR) against the NCATS DSHEA and TCM libraries: Fluorescence Readout (AID 1920061)
# In short: as §2
# [13] = target: Cytochrome P450 2C9 (Homo sapiens) (UniProt P11712); assay: qHTS for inhibitors of CYP2C9 against the NCATS DSHEA and TCM libraries (AID 1919973);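 note: luminogenic pro-luciferin CYP2C9 substrate turned into luciferin with NADPH regeneration; series mostly up to about 34 µM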
# Chain of Cytochrome P450 2C9 (Homo sapiens) (P11712 whole entry, looked up): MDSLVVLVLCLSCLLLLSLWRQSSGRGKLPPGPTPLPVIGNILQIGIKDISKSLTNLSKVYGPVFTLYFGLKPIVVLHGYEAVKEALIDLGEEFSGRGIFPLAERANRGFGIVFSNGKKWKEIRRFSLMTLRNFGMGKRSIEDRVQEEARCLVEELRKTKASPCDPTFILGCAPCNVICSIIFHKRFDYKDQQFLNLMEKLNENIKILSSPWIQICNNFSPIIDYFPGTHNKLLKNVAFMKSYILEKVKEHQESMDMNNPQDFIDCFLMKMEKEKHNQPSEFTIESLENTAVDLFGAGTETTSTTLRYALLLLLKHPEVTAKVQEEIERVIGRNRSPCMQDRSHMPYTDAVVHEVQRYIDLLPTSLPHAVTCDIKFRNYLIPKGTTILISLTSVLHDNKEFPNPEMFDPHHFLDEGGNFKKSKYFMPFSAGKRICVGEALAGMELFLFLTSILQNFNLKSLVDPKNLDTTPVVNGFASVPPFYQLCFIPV
# In short: as §1
# [14] = qHTS drug screen for cell cycle checkpoint inhibitors in PARPi-resistant BRCA-mutant ovarian cancer cell lines. (AID 1963452; calls by dose curve); conditions: PEO1/OlaR viability, CellTiter-Glo luminescence, 96 h, stronger effect = lower value
# In short: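 PEO1, PEO4 and PEO1/OlaR ovarian cancer cells, 600 per well, exposed 96 h at 37C to a dilution series. Viability read by CellTiter-Glo luminescence, normalized to DMSO and empty wells; activity summarized as Z-AUC.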
# [15] = target: Cytochrome P450 1A2 (Homo sapiens) (UniProt P05177); assay: qHTS for inhibitors of CYPIA2 against the NCATS DSHEA and TCM libraries (AID 1919976);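 note: light from luciferin formed by CYP1A2 from a pro-luciferin substrate; series mostly up to about 37 µM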
# Chain of Cytochrome P450 1A2 (Homo sapiens) (P05177 whole entry, looked up): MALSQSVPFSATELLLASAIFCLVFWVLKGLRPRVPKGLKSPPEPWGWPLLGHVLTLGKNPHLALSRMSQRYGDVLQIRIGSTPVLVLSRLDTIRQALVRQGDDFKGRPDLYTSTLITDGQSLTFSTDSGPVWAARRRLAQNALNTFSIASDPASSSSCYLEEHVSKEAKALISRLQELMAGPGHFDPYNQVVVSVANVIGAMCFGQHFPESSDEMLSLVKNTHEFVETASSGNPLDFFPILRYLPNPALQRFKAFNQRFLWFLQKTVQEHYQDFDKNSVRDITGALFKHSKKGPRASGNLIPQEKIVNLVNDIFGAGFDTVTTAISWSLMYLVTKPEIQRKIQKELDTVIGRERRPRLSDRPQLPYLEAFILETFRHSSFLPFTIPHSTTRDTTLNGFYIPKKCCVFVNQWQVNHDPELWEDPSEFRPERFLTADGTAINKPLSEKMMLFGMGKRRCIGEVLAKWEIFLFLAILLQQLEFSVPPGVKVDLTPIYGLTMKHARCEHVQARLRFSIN
# In short: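 Human CYP1A2 with pro-luciferin substrate (typically 100 mM KPO4), 15 min preincubation with compound, then 1x NADPH regeneration for 30-45 min at room temperature in the dark. Luciferin quantified by luciferase luminescence; furafylline intraplate control.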
structure (smiles),measurement,setting,value
CC(=O)Oc1cc(C)c(OC(C)=O)c2ccccc12,Potency,[1],inactive
same,Potency,[2],inactive
CC(=O)OCC(=O)[C@@]12OC3(CCCC3)O[C@@H]1C[C@H]1[C@@H]3CCC4=CC(=O)C=C[C@]4(C)[C@@]3(F)[C@@H](O)C[C@@]12C,Potency,[1],inactive
same,Potency,[2],inactive
CCCCC(CC)COC(=O)CC(C(=O)OCC(CC)CCCC)S(=O)(=O)O (stereo unspecified),Potency,[1],inactive
O=C(O)c1cc(O)c2c(c1)[O][Bi][O]2,outcome,[1],inactive [at 0.4 µM]
same,outcome,[2],inactive [at 0.409 µM]
CC1=CCC(C(C)(C)O)CC1 (stereo unspecified),outcome,[3],inactive
same,Potency,[2],inactive
same,outcome,[4],inactive
same,outcome,[5],inactive
same,Potency,[6],3.55 µM (active)
same,outcome,[7],inactive
same,max response,[8],-0.821% (inactive)
same,outcome,[9],inactive
same,outcome,[10],inactive
same,outcome,[11],inactive
same,outcome,[12],inactive
Nc1ncnc2c1ncn2[C@@H]1O[C@H](COP(=O)(O)OP(=O)(O)OP(=O)(O)O)[C@@H](O)[C@H]1O,outcome,[1],inactive [at 0.4 µM]
same,"activity change, negative = inhibition",[2],0.0913% [at 0.409 µM] (inactive)
Cc1cc(C(=O)NNCc2ccccc2)no1,Potency,[1],inactive
CC(Cc1ccc(O)c(O)c1)C(C)Cc1ccc(O)c(O)c1 (stereo unspecified),Potency,[1],inactive
same,Potency,[2],11.2 µM (active)
CC1(C)C(C=C(Cl)Cl)C1C(=O)OCc1cccc(Oc2ccccc2)c1 (stereo unspecified),Potency,[1],inactive
same,Potency,[2],inactive
Cc1cc(/C=C/c2ccc3cc(N(C)C)ccc3[n+]2C)c(C)n1-c1ccccc1,Potency,[1],inactive
same,Potency,[2],14.1 µM (active)
CC1=C(/C=C/C(C)=C/C=C/C(C)=C/C=C/C=C(C)/C=C/C=C(C)/C=C/C2=C(C)CCCC2(C)C)C(C)(C)CCC1,outcome,[3],inactive
same,Potency,[1],inactive
same,Potency,[2],inactive
same,outcome,[4],inactive
same,outcome,[5],inactive
same,Potency,[13],inactive
same,Potency,[6],inactive
same,outcome,[7],inactive
same,max response,[8],-3.35% (inactive)
same,outcome,[9],inactive
same,outcome,[10],inactive
same,outcome,[11],inactive
same,outcome,[12],inactive
same,Z-AUC,[14],1.77 (inactive)
same,Z-AUC,[14]; measured here: PEO1 parental Z-AUC,1.11
same,Z-AUC,[14]; measured here: PEO4 Z-AUC,0.804
CC[C@@H](C(=O)O)[C@@H]1O[C@@H]([C@@H](C)[C@H](O)[C@H](C)C(=O)[C@H](CC)[C@H]2O[C@]3(C=C[C@@H](O)[C@]4(CC[C@@](C)([C@H]5CC[C@](O)(CC)[C@H](C)O5)O4)O3)[C@H](C)C[C@@H]2C)[C@@H](C)C[C@@H]1C,Potency,[1],inactive
CCN(CC)Cc1cc(Nc2ccnc3cc(Cl)ccc23)ccc1O,Potency,[1],inactive
same,Potency,[2],inactive
C[C@@H]1[C@H](O)[C@@H](C)/C=C/C=C\C=C\C=C\C=C\C=C\C=C\[C@H](O[C@@H]2O[C@H](C)[C@@H](O)[C@H](N)[C@@H]2O)C[C@@H]2O[C@](O)(C[C@@H](O)C[C@@H](O)[C@H](O)CC[C@@H](O)C[C@@H](O)CC(=O)O[C@H]1C)C[C@H](O)[C@H]2C(=O)O (stereo in doubt),Potency,[1],inactive
same,Potency,[2],inactive
CC[C@@H](C(=O)[C@@H](C)[C@@H](O)[C@H](C)CCc1ccc(C)c(O)c1C(=O)O)[C@H]1O[C@](CC)([C@H]2CC[C@](O)(CC)[C@H](C)O2)C[C@@H]1C,Potency,[1],inactive
same,Potency,[2],4.47 µM (active)
CCCCCCCC(=O)O,outcome,[3],inactive
same,Potency,[1],inactive
same,Potency,[2],inactive
same,outcome,[4],inactive
same,outcome,[5],inactive
same,Potency,[13],inactive
same,Potency,[6],inactive
same,outcome,[7],inactive
same,outcome,[15],inactive
same,max response,[8],5.32% (inactive)
same,outcome,[9],inactive
same,outcome,[10],inactive
same,outcome,[11],inactive
same,outcome,[12],inactive
Cc1c(C)c2c(c(C)c1O)CC[C@@](C)(CCC[C@H](C)CCC[C@H](C)CCCC(C)C)O2,outcome,[3],inactive
same,outcome,[4],inactive
same,Potency,[13],inactive
same,Potency,[6],inactive
same,outcome,[7],inactive
same,outcome,[15],inactive
same,max response,[8],-0.537% (inactive)
same,outcome,[9],inactive
same,outcome,[10],inactive
same,outcome,[11],inactive
same,outcome,[12],inactive
COC(=O)C1=C(C#N)NC(C)=C(C(=O)OC(C)C)C1c1cccc([N+](=O)[O-])c1 (stereo unspecified),Potency,[1],inactive
same,Potency,[2],inactive
COC(=O)CCC(=O)CN,Potency,[1],inactive
same,Potency,[2],inactive
Clc1cc(Cl)c(OCC#CI)cc1Cl,Potency,[1],inactive
same,Potency,[2],inactive
